Measurements published in PubChem BioAssay (NCI).
Where “and” joins values, the source holds several entries; their conditions need not be identical. Equal values may be shown once. About 83,000 compounds went through this panel and 20% of them were active in at least one assay; those are over-represented in the sample as a whole.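 In brief: 96-well plates, 48 h treatment, single concentration, percent growth endpoint.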 Calls of active or inactive are those of the source. Rule for the calls: active = growth percent below 10; inactive = the rest.

Columns and labels:
Test in all cases: NCI-60 one-dose screen, 48 h (100 = growth as untreated, 0 = no growth, -100 = all killed)
Conditions in all cases: 10 µM unless noted
[1] = system: SK-MEL-2 melanoma
[2] = system: EKVX NSCLC
[3] = system: SN12C renal
[4] = system: UO-31 renal
[5] = system: TK-10 renal
[6] = system: ACHN renal
[7] = system: CAKI-1 renal
[8] = system: A498 renal
[9] = system: CCRF-CEM leukemia
[10] = system: MOLT-4 leukemia

| Compound | growth [1] | growth [2] | growth [3] | growth [4] | growth [5] | growth [6] | growth [7] | growth [8] | growth [9] | growth [10] |
| --- | --- | --- | --- | --- | --- | --- | --- | --- | --- | --- |
| O=C(/C=C/c1cccc(Br)c1)c1cccc(OCCCCOc2cccc(C(=O)/C=C/c3cccc(Br)c3)c2)c1 | 104% (inactive) | 101% (inactive) | 99.7% (inactive) | 91.4% (inactive) | 115% (inactive) | 101% (inactive) | 100% (inactive) | 113% (inactive) | 105% (inactive) | – |
| C#CCOc1cccc(-c2nc(N)nc(Nc3ccccc3SSc3ccccc3Nc3nc(N)nc(-c4cccc(OCC#C)c4)n3)n2)c1 | 96.3% (inactive) | 37.3% (inactive) | 1.17% (active) | -78.6% (active) | 134% (inactive) | -76.4% (active) | 29.1% (inactive) | 73% (inactive) | 30.6% (inactive) | – |
| CC(Nc1ncnc2ccc(-c3cnc(N)nc3)cc12)c1ccccc1 (centres undefined) | 60.8% (inactive) | 13.5% (inactive) | 22.1% (inactive) | 9.12% (active) | -8.21% (active) | 16.9% (inactive) | 16.7% (inactive) | 11.5% (inactive) | 36.4% (inactive) | – |
| CCN(CC)CCOc1ccc(C(=C(C)c2ccc(OC)cc2)c2ccc(OCCN(CC)CC)cc2)cc1 | -36.7% (active) | 39.1% (inactive) | 34.6% (inactive) | -75.1% (active) | 18.8% (inactive) | -34.1% (active) | -18.2% (active) | -29% (active) | -10.8% (active) | – |
| COc1cc(/C=C2/C(=O)Nc3ccc(Cl)cc32)ccc1OCc1ccc(Cl)cc1 | 107% (inactive) | 88.5% (inactive) | 88.9% (inactive) | 74.3% (inactive) | 129% (inactive) | 52.7% (inactive) | 83.3% (inactive) | 93.4% (inactive) | 69.5% (inactive) | – |
| FC(F)(F)c1cc(Br)cc(-c2cc(-c3ccc4c(c3)OCCO4)[nH]n2)c1 | 77.4% (inactive) | 52.4% (inactive) | 44.7% (inactive) | 51.3% (inactive) | 121% (inactive) | 28.9% (inactive) | 33.3% (inactive) | 11.6% (inactive) | 14.9% (inactive) | – |
| CCOP(=O)(OCC)OC[C@]12CC[C@@H](C)[C@H](C)C1C1=CC[C@@H]3[C@@]4(C)CCCNC(C)(C)[C@@H]4CC[C@@]3(C)[C@]1(C)CC2 (some centres undefined) | 109% (inactive) | 36.8% (inactive) | 40.1% (inactive) | 21.1% (inactive) | 61.2% (inactive) | 34.4% (inactive) | 13% (inactive) | 66.3% (inactive) | -33.3% (active) | – |
| COc1ccc(/C=N\NC(=O)c2cnn(CC(O)c3ccccc3)c2N)cc1OCc1ccc(Cl)cc1 (centres undefined) | 92.9% (inactive) | 79.1% (inactive) | 84.4% (inactive) | 87.4% (inactive) | 101% (inactive) | 58.6% (inactive) | 71% (inactive) | 48% (inactive) | 72.6% (inactive) | – |
| COc1ccc2c(c1)c(-c1nnc(N)nc1-c1c[nH]c3ccc(F)cc13)cn2C | 36.3% (inactive) | 55.5% (inactive) | 69.5% (inactive) | 75.6% (inactive) | 90% (inactive) | 64.5% (inactive) | 41.6% (inactive) | 27.5% (inactive) | 22.3% (inactive) | – |
| CCC(=C(c1ccc(OCCN2CCCCCC2)cc1)c1ccc(OCCN2CCCCCC2)cc1)c1ccc(Cl)cc1 | -29.9% (active) | 54.5% (inactive) | 48.3% (inactive) | 13.6% (inactive) | 114% (inactive) | 26.2% (inactive) | 44.3% (inactive) | 84.4% (inactive) | 3.5% (active) | – |
| C#Cc1nc(/C=C/CCCCCCC(=O)NO)cs1 | 96.1% (inactive) | 89.5% (inactive) | 90.3% (inactive) | -93.1% (active) | 31.6% (inactive) | -39.1% (active) | -11.4% (active) | 73.9% (inactive) | -39.3% (active) | – |
| Cc1ccc(NC(=O)/C=C/c2ccc(OCCCOc3ccc4c(C)cc(=O)oc4c3)cc2)cc1 | 58% (inactive) | 83.1% (inactive) | 73.3% (inactive) | 39.6% (inactive) | 91.5% (inactive) | 17.7% (inactive) | 51% (inactive) | 45.2% (inactive) | 99.1% (inactive) | 103% (inactive) |
| C/C(=N\NC(N)=S)c1nnn(-c2ccc([N+](=O)[O-])cc2)c1C | 110% (inactive) | 62.4% (inactive) | 94.5% (inactive) | 70.5% (inactive) | 98.7% (inactive) | 97% (inactive) | 90.8% (inactive) | 94% (inactive) | 101% (inactive) | 105% (inactive) |
| COc1cc(-c2nc(-c3ccccc3)[nH]c2-c2ccnc(NCCCNS(=O)(=O)c3ccc(C(F)(F)F)cc3)n2)ccc1Cl | 74.8% (inactive) and 43.8% (inactive) | 30% (inactive) and 44.9% (inactive) | 49.4% (inactive) and 49.5% (inactive) | 46.5% (inactive) and 35.4% (inactive) | 79.1% (inactive) and 61.2% (inactive) | 33.3% (inactive) and 32.6% (inactive) | 31.2% (inactive) and 35.4% (inactive) | 40% (inactive) and 64.3% (inactive) | 6.64% (active) and 21.7% (inactive) | -4.06% (active) and 16.3% (inactive) |
| NS(=O)(=O)c1ccc(Nc2nc(N/N=C/c3ccc4c(c3)OCO4)nc(Nc3ccccc3)n2)cc1 | 55.8% (inactive) | 73.2% (inactive) | 54.3% (inactive) | 76.8% (inactive) | 96.6% (inactive) | 57.8% (inactive) | 45.4% (inactive) | 51.1% (inactive) | 16.3% (inactive) | 11.2% (inactive) |
| CC(Nc1c(C#N)cnc2ccc(-c3cncc(-c4n[nH]c(=O)o4)c3)cc12)c1ccccc1 (centres undefined) | -34% (active) | -12% (active) | 11% (inactive) | 1.27% (active) | -23.8% (active) | 9.24% (active) | 4.01% (active) | -6.1% (active) | 19.6% (inactive) | 8.04% (active) |
| Cc1ccccc1N1CCN(C2=C(Cl)C(=O)c3ncccc3C2=O)CC1 | 81.1% (inactive) | 95.4% (inactive) | 70.1% (inactive) | 2.66% (active) | 68.7% (inactive) | -22.6% (active) | 25.4% (inactive) | 111% (inactive) | 0.314% (active) | 10.4% (inactive) |
| CCNCCOc1ccc(/C(=C(/CC)c2ccc(Cl)cc2)c2ccc(OCCCN(C)C)cc2)cc1 | -84% (active) | -84.4% (active) | -85.6% (active) | -95.6% (active) | -89.8% (active) | -98% (active) | -75.1% (active) | -86.3% (active) | -37.5% (active) | -62.6% (active) |
| CN1CCN(c2ccc(Nc3nc(NCCCNS(=O)(=O)c4ccc(Cl)cc4)c4sccc4n3)cc2)CC1 | -9.34% (active) | 50.8% (inactive) | 36.7% (inactive) | -58.9% (active) | 9.93% (active) | 6.32% (active) | 10.8% (inactive) | 19.7% (inactive) | 13% (inactive) | 4.92% (active) |
| COc1ccc(NC(=O)CCCCCCNC(=O)C(O)(O)C(F)(F)F)cc1 | 12.7% (inactive) | 61.7% (inactive) | 59.9% (inactive) | 37.7% (inactive) | 6.59% (active) | 20.2% (inactive) | 26% (inactive) | 41.8% (inactive) | 26.2% (inactive) | 21% (inactive) |
| O=C(CSc1nnc(-c2cccs2)n1-c1ccccc1)Nc1ccccc1F | 95.8% (inactive) | 94.6% (inactive) | 99.1% (inactive) | 77.4% (inactive) | 110% (inactive) | 92.5% (inactive) | 55.6% (inactive) | 79.9% (inactive) | 76.9% (inactive) | 72% (inactive) |
| CN1CC[C@@H]2[C@@]3(C)CC[C@H](O)C(C)(C)[C@@H]3CC[C@@]2(C)[C@]2(C)CC[C@@]3(CO)CCC(C)(C)C[C@@H]3C12 (some centres undefined) | 102% (inactive) | 100% (inactive) | 91.9% (inactive) | 68.2% (inactive) | 117% (inactive) | 99.8% (inactive) | 84.1% (inactive) | 97.1% (inactive) | 76.2% (inactive) | 75.4% (inactive) |
| C/C(=N\NC(=O)/C=C/CC(=O)O)c1nnn(-c2ccc([N+](=O)[O-])cc2)c1C | 99.5% (inactive) | 101% (inactive) | 101% (inactive) | 87.8% (inactive) | 94.1% (inactive) | 104% (inactive) | 91.5% (inactive) | 110% (inactive) | 109% (inactive) | 105% (inactive) |
| CCCCCCOC(=O)c1cc(-c2ccc(F)cc2)nc2ccccc12 | 101% (inactive) | 96.8% (inactive) | 95% (inactive) | 86.6% (inactive) | 118% (inactive) | 100% (inactive) | 90.3% (inactive) | 76.4% (inactive) | 95.8% (inactive) | 97.2% (inactive) |
| O=C1Nc2cc(Cl)ccc2/C1=C\c1ccc(OCc2ccccc2)cc1 | 111% (inactive) | 100% (inactive) | 96% (inactive) | 76.2% (inactive) | 154% (inactive) | 94.8% (inactive) | 89.3% (inactive) | 93% (inactive) | 102% (inactive) | 99.1% (inactive) |
| COc1ccc(-c2cc(-c3ccc(N(C)C)cc3)n3c(n2)nc2ccccc23)cc1 | -3.8% (active) | 56.5% (inactive) | 64.7% (inactive) | 35.2% (inactive) | 40.9% (inactive) | 63.7% (inactive) | 61.2% (inactive) | 51.8% (inactive) | 24% (inactive) | 13.8% (inactive) |
